# Assay results published in PubChem BioAssay (NCI).
# Several values for one entry are separate records, joined by “and”; a condition that tells them apart may be missing. Equal entries are not always repeated. About 79,000 compounds went through this panel and 15% of them were active in at least one assay; those are over-represented in the sample as a whole. Where a structure was tested more than once in an assay, its records may differ in their call. Activity calls are given as the source filed them. Rule as the data show it: active = growth inhibition above about 70%; inactive = the rest.
# How the values were obtained:
# [1] = NCI Yeast Anticancer Drug Screen. Data for the sgs1 strain (AID 173);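 also: 0% = growth of vehicle-only control cultures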; conditions: S. cerevisiae sgs1 mutant, stronger effect = higher value
# Method in brief: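 Screen format: yeast with repair or checkpoint alterations, compound exposure, growth read relative to vehicle.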
# [2] = NCI Yeast Anticancer Drug Screen. Data for the mlh1 rad18 strain (AID 175); conditions: S. cerevisiae mlh1 rad18 strain growth inhibition, stronger effect = higher value
# Method in brief: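 Vehicle-treated cultures served as the reference for growth inhibition in a yeast strain carrying DNA damage repair alterations exposed to each compound.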
# [3] = NCI Yeast Anticancer Drug Screen. Data for the rad18 strain (AID 177); conditions: S. cerevisiae rad18 mutant growth inhibition, stronger effect = higher value
# Method in brief: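 Test articles were incubated with altered yeast defective in DNA damage repair. Results are given as inhibition of growth versus vehicle.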
# [4] = NCI Yeast Anticancer Drug Screen. Data for the rad50EPP+ strain (AID 151);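 also: 0% = growth of vehicle-treated control cultures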; conditions: S. cerevisiae rad50 mutant strain, stronger effect = higher value
# Method in brief: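 In this screen, rad50EPP+ yeast were exposed to compounds. Growth inhibition was scored against vehicle-treated controls.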
# [5] = NCI Yeast Anticancer Drug Screen. Data for the rad50 strain (AID 155);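 also: 0% = growth of vehicle-only cultures of the same strain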; conditions: S. cerevisiae rad50 strain growth inhibition, stronger effect = higher value
# Method in brief: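 Readout: growth inhibition relative to vehicle-treated cultures. Compound exposure was carried out in a genetically defined yeast strain deficient in DNA damage repair.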
# [6] = NCI Yeast Anticancer Drug Screen. Data for the mec2-1 strain (AID 157); conditions: S. cerevisiae mec2-1 strain, stronger effect = higher value
# Method in brief: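 Vehicle-treated cultures served as reference for growth inhibition of compound-exposed mec2-1 yeast.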
# [7] = NCI Yeast Anticancer Drug Screen. Data for the rad14 strain (AID 159);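 also: 0% = growth of vehicle-treated control cultures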; conditions: S. cerevisiae rad14 strain growth inhibition, stronger effect = higher value
# Method in brief: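 Growth inhibition vs vehicle controls; genetically altered yeast strain (DNA damage repair defect) treated with test compounds.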
# [8] = NCI Yeast Anticancer Drug Screen. Data for the sgs1 mgt1 strain (AID 161);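 also: 0% = growth of cultures given vehicle only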; conditions: S. cerevisiae sgs1 mgt1 strain, stronger effect = higher value
# Method in brief: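 Genetically altered yeast, compound exposure, growth inhibition relative to vehicle.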
# [9] = NCI Yeast Anticancer Drug Screen. Data for the CLN2oe strain (AID 163);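 also: 0% = growth of vehicle-only control cultures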; conditions: S. cerevisiae CLN2oe strain, stronger effect = higher value
# Method in brief: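 Inhibition relative to vehicle-treated yeast is reported. Cells: strain with genetic alteration in cell-cycle control, grown with compound.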
# [10] = NCI Yeast Anticancer Drug Screen. Data for the cln2 rad14 strain (AID 165);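 also: 0% = growth equal to vehicle treated cultures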; conditions: S. cerevisiae cln2 rad14 strain, stronger effect = higher value
# Method in brief: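 Each compound was tested on cln2 rad14 yeast. Inhibition of growth was calculated against vehicle-exposed controls.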
# [11] = NCI Yeast Anticancer Drug Screen. Data for the bub3 strain (AID 167); conditions: S. cerevisiae bub3 mutant strain, stronger effect = higher value
# Method in brief: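 Readout: yeast growth inhibition, expressed relative to vehicle-only wells. The test organism is a mutant strain from a panel with lesions in DNA repair or checkpoint genes.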
# [12] = NCI Yeast Anticancer Drug Screen. Data for the wt2 strain (AID 169);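 also: 0% = growth of vehicle-treated yeast cultures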; conditions: S. cerevisiae wt2 strain growth inhibition, stronger effect = higher value
# Method in brief: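 Inhibition of yeast growth was determined after compound treatment, normalised to controls receiving only vehicle.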
# [13] = NCI Yeast Anticancer Drug Screen. Data for the mlh1 strain (AID 171);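 also: 0% = growth of vehicle-treated control cultures of the same strain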; conditions: S. cerevisiae mlh1 strain growth inhibition, stronger effect = higher value
# Method in brief: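 Vehicle-normalised growth inhibition of a repair- or checkpoint-altered yeast strain following compound treatment.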
# [14] = at 5.0 µM (retest, dose inferred, filed as 0.5)
# [15] = at 50.0 µM (retest, dose inferred, filed as 5.0)
smiles,measurement,setting,value
CCOc1ccccc1N1C(=O)CC(Sc2ccccc2N)C1=O (configuration not stated),growth inhibition,[1]; at 1.2 µM,16% (inactive)
same,growth inhibition,[1]; at 3.7 µM,5% (inactive)
same,growth inhibition,[1]; at 11.0 µM,6% (inactive)
same,growth inhibition,[1]; at 33.0 µM,14% (inactive)
same,growth inhibition,[1]; at 100.0 µM,-1% (inactive)
same,growth inhibition,[2]; [14],37% (inactive)
same,growth inhibition,[2]; [15],70% (active)
same,growth inhibition,[2]; at 50.0 µM,16.5% (inactive)
same,growth inhibition,[3]; at 1.2 µM,1% (inactive)
same,growth inhibition,[3]; at 3.7 µM,-12% (inactive)
same,growth inhibition,[3]; at 11.0 µM,-22% (inactive)
same,growth inhibition,[3]; at 33.0 µM,-13% (inactive)
same,growth inhibition,[3]; at 100.0 µM,-24% (inactive)
O=c1oc(C(C(F)(F)F)C(F)(F)F)nc2ccccc12,growth inhibition,[4]; at 1.2 µM,22% (inactive)
same,growth inhibition,[4]; at 3.7 µM,30% (inactive)
same,growth inhibition,[4]; at 11.0 µM,35% (inactive)
same,growth inhibition,[4]; at 33.0 µM,43% (inactive)
same,growth inhibition,[4]; at 100.0 µM,51% (inactive)
same,growth inhibition,[5]; at 1.2 µM,33% (inactive)
same,growth inhibition,[5]; at 3.7 µM,27% (inactive)
same,growth inhibition,[5]; [14],10% (inactive)
same,growth inhibition,[5]; at 11.0 µM,25% (inactive)
same,growth inhibition,[5]; at 33.0 µM,29% (inactive)
same,growth inhibition,[5]; [15],72% (active)
same,growth inhibition,[5]; at 50.0 µM,36.1% (inactive)
same,growth inhibition,[5]; at 100.0 µM,29% (inactive)
same,growth inhibition,[6]; at 1.2 µM,13% (inactive)
same,growth inhibition,[6]; at 3.7 µM,27% (inactive)
same,growth inhibition,[6]; [14],7% (inactive)
same,growth inhibition,[6]; at 11.0 µM,23% (inactive)
same,growth inhibition,[6]; at 33.0 µM,29% (inactive)
same,growth inhibition,[6]; [15],83% (active)
same,growth inhibition,[6]; at 50.0 µM,70.2% (active)
same,growth inhibition,[6]; at 100.0 µM,34% (inactive)
same,growth inhibition,[7]; at 1.2 µM,16% (inactive)
same,growth inhibition,[7]; at 3.7 µM,21% (inactive)
same,growth inhibition,[7]; at 11.0 µM,26% (inactive)
same,growth inhibition,[7]; at 33.0 µM,29% (inactive)
same,growth inhibition,[7]; at 100.0 µM,42% (inactive)
same,growth inhibition,[8]; [14],-5% (inactive)
same,growth inhibition,[8]; [15],12% (inactive)
same,growth inhibition,[8]; at 50.0 µM,12.7% (inactive)
same,growth inhibition,[9]; at 1.2 µM,18% (inactive)
same,growth inhibition,[9]; at 3.7 µM,12% (inactive)
same,growth inhibition,[9]; at 11.0 µM,26% (inactive)
same,growth inhibition,[9]; at 33.0 µM,1% (inactive)
same,growth inhibition,[9]; at 100.0 µM,15% (inactive)
same,growth inhibition,[10]; [14],23% (inactive)
same,growth inhibition,[10]; [15],33% (inactive)
same,growth inhibition,[10]; at 50.0 µM,12.3% (inactive)
same,growth inhibition,[11]; at 1.2 µM,3% (inactive)
same,growth inhibition,[11]; at 3.7 µM,13% (inactive)
same,growth inhibition,[11]; [14],-27% (inactive)
same,growth inhibition,[11]; at 11.0 µM,20% (inactive)
same,growth inhibition,[11]; at 33.0 µM,-5% (inactive)
same,growth inhibition,[11]; [15],-6% (inactive)
same,growth inhibition,[11]; at 50.0 µM,16.6% (inactive)
same,growth inhibition,[11]; at 100.0 µM,15% (inactive)
same,growth inhibition,[12]; at 1.2 µM,-3% (inactive)
same,growth inhibition,[12]; at 3.7 µM,-5% (inactive)
same,growth inhibition,[12]; at 11.0 µM,-7% (inactive)
same,growth inhibition,[12]; at 33.0 µM,2% (inactive)
same,growth inhibition,[12]; at 100.0 µM,32% (inactive)
same,growth inhibition,[13]; at 1.2 µM,16% (inactive)
same,growth inhibition,[13]; at 3.7 µM,12% (inactive)
same,growth inhibition,[13]; at 11.0 µM,17% (inactive)
same,growth inhibition,[13]; at 33.0 µM,20% (inactive)
same,growth inhibition,[13]; at 100.0 µM,32% (inactive)
same,growth inhibition,[1]; at 1.2 µM,26% (inactive)
same,growth inhibition,[1]; at 3.7 µM,39% (inactive)
same,growth inhibition,[1]; at 11.0 µM,40% (inactive)
same,growth inhibition,[1]; at 33.0 µM,43% (inactive)
same,growth inhibition,[1]; at 100.0 µM,46% (inactive)
same,growth inhibition,[2]; [14],15% (inactive)
same,growth inhibition,[2]; [15],88% (active)
same,growth inhibition,[2]; at 50.0 µM,50.6% (inactive)
same,growth inhibition,[3]; at 1.2 µM,22% (inactive)
same,growth inhibition,[3]; at 3.7 µM,15% (inactive)
same,growth inhibition,[3]; at 11.0 µM,20% (inactive)
same,growth inhibition,[3]; at 33.0 µM,19% (inactive)
same,growth inhibition,[3]; at 100.0 µM,30% (inactive)
CC(C)c1ccc(O)c(=O)cc1,growth inhibition,[5]; [14],6% (inactive) and 0% (inactive)
same,growth inhibition,[5]; [15],42% (inactive) and 28% (inactive) and -1% (inactive)
same,growth inhibition,[5]; at 50.0 µM,91.8% (active) and 92.7% (active) and 92.8% (active)
same,growth inhibition,[6]; [14],2% (inactive) and -1% (inactive)
same,growth inhibition,[6]; [15],50% (inactive) and 57% (inactive) and 7% (inactive)
same,growth inhibition,[6]; at 50.0 µM,93.8% (active) and 94.7% (active) and 94.6% (active)
same,growth inhibition,[8]; [14],4% (inactive) and 6% (inactive)
same,growth inhibition,[8]; [15],42% (inactive) and 31% (inactive) and 1% (inactive)
same,growth inhibition,[8]; at 50.0 µM,93.5% (active) and 94% (active) and 93% (active)
same,growth inhibition,[10]; [14],6% (inactive) and 5% (inactive) and -1% (inactive)
same,growth inhibition,[10]; [15],21% (inactive) and 15% (inactive) and 2% (inactive)
same,growth inhibition,[10]; at 50.0 µM,91.3% (active) and 90.5% (active) and 91.5% (active)
same,growth inhibition,[11]; [14],0% (inactive) and -1% (inactive) and -5% (inactive)
same,growth inhibition,[11]; [15],48% (inactive) and 56% (inactive) and -2% (inactive)
same,growth inhibition,[11]; at 50.0 µM,92.7% (active) and 93.3% (active) and 92.8% (active)
same,growth inhibition,[2]; [14],5% (inactive) and 6% (inactive) and 2% (inactive)
same,growth inhibition,[2]; [15],45% (inactive) and 43% (inactive) and -2% (inactive)
same,growth inhibition,[2]; at 50.0 µM,91.2% (active) and 92.4% (active) and 92.1% (active)
CCCCCCCCCCCC[N+](C)(C)Cc1ccccc1 (tested in a mixture with another compound),growth inhibition,[5]; [14],79% (active) and 69% (inactive) and 58% (inactive)
same,growth inhibition,[5]; [15],99% (active)
same,growth inhibition,[5]; at 50.0 µM,98% (active) and 99.6% (active) and 97.7% (active)
same,growth inhibition,[6]; [14],79% (active) and 55% (inactive) and 44% (inactive)
same,growth inhibition,[6]; [15],100% (active)
same,growth inhibition,[6]; at 50.0 µM,99.7% (active) and 99.8% (active) and 86.8% (active)
same,growth inhibition,[8]; [14],93% (active) and 95% (active) and 89% (active)
same,growth inhibition,[8]; [15],100% (active) and 99% (active)
same,growth inhibition,[8]; at 50.0 µM,99.7% (active) and 99.8% (active) and 99.5% (active)
same,growth inhibition,[10]; [14],66% (inactive) and 58% (inactive) and 61% (inactive)
same,growth inhibition,[10]; [15],99% (active)
same,growth inhibition,[10]; at 50.0 µM,98.5% (active) and 97.3% (active) and 96% (active)
same,growth inhibition,[11]; [14],93% (active) and 76% (active)
same,growth inhibition,[11]; [15],100% (active) and 99% (active)
same,growth inhibition,[11]; at 50.0 µM,99.8% (active) and 99.3% (active) and 98.3% (active)
same,growth inhibition,[2]; [14],94% (active) and 74% (active) and 78% (active)
same,growth inhibition,[2]; [15],100% (active)
same,growth inhibition,[2]; at 50.0 µM,99.5% (active) and 98.9% (active)
